Pf growth 96h: P. falciparum growth inhibition at 96 hour, primary screen for plastid delayed-death inhibitors; P. falciparum luciferase reporter growth, 96 h; Potency, µM (highest dose often 28.7 µM), for inactives: at the top dose activity change, negative = inhibition, actives largely listed as inhibitors; actives 6.9% (n = 320,000); AID 504834; also: potency is read from the fitted curve at half-maximal effect; % is scaled to controls: 0 for no effect and ±100 for the full control effect
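96 h incubation, 37 C, 5% CO2, of luciferase-reporter P. falciparum-infected RBCs (2% hematocrit, 0.05% parasitemia final) with test compounds; endpoint luminescence.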
Lassa entry inh: inhibitors of Lassa virus binding or cell entry | Potency, µM (titrated, usually from 37.9 µM), without a hit: top-dose activity change, negative = inhibition, usual class: inhibitors | Lassa virus pseudotype entry inhibition, cell reporter | actives 1.2% (n = 300,000); calls by dose curve; tested in HEK293 cells; also: potency is read from the fitted curve at half-maximal effect; % is scaled to controls: 0 for no effect and ±100 for the full control effect; nearly all actives have a fitted effect of over 50% in size
Marburg entry inh: Marburg virus entry inhibition. Marburg virus pseudotyped entry inhibition, cell reporter. Potency, µM (series often up to 37.8 µM), for the others: top-dose activity change, negative = inhibition, actives largely listed as inhibitors. actives 1.8% (n = 300,000). AID 540276; calls by dose curve; tested in HEK293 cells; also: potency is read from the fitted curve at half-maximal effect; % is scaled to controls: 0 for no effect and ±100 for the full control effect
Pf growth 48h: inhibits P. falciparum growth in the first generation, 48 h. P. falciparum luciferase growth in erythrocytes, 48 h. Potency, µM (highest dose often 28.7 µM), for the others: at the highest dose activity change, negative = inhibition, hits mostly inhibitors. actives 5.9% (n = 310,000). AID 504832; also: potency is read from the fitted curve at half-maximal effect; % is scaled to controls: 0 for no effect and ±100 for the full control effect
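First compound was added to culture medium, then infected red cells at 0.1% parasitemia and 2% hematocrit (final). After incubation at 37 C under 5% CO2, luciferase detection reagent was dispensed and light output recorded.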
Shiga inhibitor: blocks Shiga toxin action in Vero cells | Vero cells, Shiga toxin protein synthesis inhibition reporter | inhibition, % at 38.7 µM | actives 9.2% (n = 290,000); in the data active = inhibition mostly above about 28%, no sharp cut-off; inactive = mostly below about 43%; also: 0% is about no effect
Cycloheximide cs: counter-screen for Shiga toxin inhibitors: cycloheximide protein synthesis inhibition. cell reporter, cycloheximide protein synthesis inhibition counterscreen. actives 12% (n = 300,000). AID 2314. max response, %; in the data active = max response mostly above about 13%, no sharp cut-off; inactive = mostly below about 14%; also: read at 38.3 µM for the half of the compounds with a filed dose; 0% is about no effect
Numbers without * were called inactive; ? = inconclusive; nt = not tested or not shown; [ ] = another dose, or the depositor's remark. A selection: hits, their analogues and other compounds. The true share with any hit is near 19%. Unless noted, calls follow the shape of the dose curve; as a rule, active = well fitted inhibition curve with a large enough effect; inconclusive = small, poorly fitted or top-dose-only effect, or another doubt; inactive = no such curve, though single readings can be large or run the other way.

SMILES	Pf growth 96h	Lassa entry inh	Marburg entry inh	Pf growth 48h	Shiga inhibitor	Cycloheximide cs
CN(C)S(=O)(=O)c1cccc(NC(=S)NC23CC4CC(CC(C4)C2)C3)c1	?	?	10%[46.1 µM]	?	-8	-2
COC(=O)Cc1c(C)c2ccc(OC3CCCCC3=O)cc2oc1=O (stereo unspecified)	42%	nt	nt	54%	30*	39*
CC(=O)Nc1ccc(S(=O)(=O)N2CCC(c3nc4c(nnn4Cc4ccccc4Cl)c(=O)[nH]3)CC2)cc1	39%	17%[46.1 µM]	3%[46.1 µM]	?	36	-3
CCOC(=O)C1CCN(Cc2cc(C(C)C)c(O)c(C(C)C)c2)CC1	0.41µM*	-2%	?	?	14	-5
COC(=O)C1CN(C(=O)c2cccc(OC(F)F)c2)c2ccccc2O1 (stereo unspecified)	-12%	nt	1%[46.1 µM]	?	-5	5
CC(=O)N1CCN(C(=S)c2ccc(-c3ccc(Cl)cc3)o2)CC1	0%	-22%	?	0%	53	5
CCOC(=O)c1cc(C)n(CC2CCC(C(=O)Nc3cccc(C(C)=O)c3)CC2)c1C (stereo unspecified)	nt	2%[46.1 µM]	nt	nt	nt	nt
Cc1noc(/C=C/N(C)C)c1S(=O)(=O)N1CCCC(C(=O)N2CCc3ccccc32)C1 (stereo unspecified)	nt	nt	-2%	nt	nt	nt
O=C(NCCN1CCOCC1)C(=O)NCc1ccc2c(c1)OCO2	37%	-3%	14%[46.1 µM]	37%	-24	1
CCN(CC)S(=O)(=O)c1cc(C(=O)Nc2cc(C)[nH]n2)ccc1Cl	68%	nt	nt	nt	117*	67*
COC(=O)C1=C(C)NC2=C(C(=O)CCC2)C1c1ccc(-c2ccsc2C(=O)OC)o1 (stereo unspecified)	12µM*	nt	nt	?	-4	6
c1ccc(CN2CCOCC2)nc1	nt	3%	8%	nt	nt	nt
O=C(O)c1cccc(-n2cc(-c3cccc(C(F)(F)F)c3)cn2)c1	341%	nt	nt	231%	118*	54*
CCCC(C(=O)N(C)CC(=O)Nc1ccc(N2CCOCC2)cc1)c1ccccc1 (stereo unspecified)	?	-3%	-4%[46.1 µM]	15%	nt	nt
CCN(c1ccccc1)S(=O)(=O)c1ccc(OC)c(NC(=O)c2cc(Cl)ccn2)c1	6.6µM*	2%	-21%	?	nt	nt
Cc1cccc(-c2nc(NCCCN3CCOCC3)c3ccccc3n2)c1	2.9µM*	16%	-10%	nt	-3	7
O=C(Nc1ccccc1)N(Cc1ccccc1)CC(O)C(F)(F)F (stereo unspecified)	1%	?	?	-1%	7	-2
CC(=O)Nc1ccc(/C=C2\Sc3ccccc3C2=O)cc1	20%	-6%	1%	12%	25	5
CCOc1ccccc1C(=O)N(Cc1cc(OC)c(OC)c(OC)c1)C1CCS(=O)(=O)C1 (stereo unspecified)	nt	9%[46.1 µM]	13%[46.1 µM]	nt	nt	nt
Cc1ccsc1/C=N/NC(=S)NCc1ccccc1	-24%	?	-3%	2.9µM*	13	21
Cc1ccc(NC(=O)Cn2nc(-c3ccccc3Cl)ccc2=O)c(Br)c1	-30%	2%	0%	35%	-5	7
O=S(=O)(c1ccccc1)N1CCN(c2cccc(Cl)c2)CC1	?	?	?	?	-21	-4
N#CCc1ccc(C(=O)c2ccccc2)s1	10%	-12%	?	9%	44	18*
CC(=O)NC1=NN(C(C)=O)C(C)(c2ccco2)S1 (stereo unspecified)	-11%	-26%[46.1 µM]	3.2µM*	?	59*	43*
O=S(=O)(/C=C/C=C/S(=O)(=O)c1ccccc1)c1ccccc1	nt	1µM*	?	nt	nt	nt
SMILES	Pf growth 96h	Lassa entry inh	Marburg entry inh	Pf growth 48h	Shiga inhibitor	Cycloheximide cs
Cc1cc(OC(C)C(=O)NCc2ccncc2)c2c3c(c(=O)oc2c1)CCC3 (stereo unspecified)	?	nt	nt	-7%	-11	-1
COc1ccc(NC(=O)c2cc(C)n(Cc3cccs3)c2C)cc1	453%	?	?	175%	82*	62*
Cc1cc(C)c(NC(=O)C2CCC(=O)N2)c(C)c1 (stereo unspecified)	16%	?	0%	18%	11	1
CC(=O)Oc1ccc(C(=O)Nc2cccc(C(=O)c3ccc(C)c(C)c3)c2)cc1	77%	nt	0%	12µM*	-6	-1
NC(=O)c1ccc(-c2ccc(Br)cc2)o1	-50%	25%	-26%	?	56*	13
Cc1c(Cl)ccc2sc(NC(=O)c3ccco3)nc12	206%	nt	nt	195%	83*	67*
O=C(CN1C(=O)CSc2ccc(S(=O)(=O)N3CCCCC3)cc21)NCc1ccccc1	4.1µM*	-23%[46.1 µM]	-14%[46.1 µM]	-15%	-7	-7
O=C(CN1CCN(S(=O)(=O)c2ccc(Br)cc2)CC1)Nc1ccccc1F	82%	-2%	-19%[46.1 µM]	4%	-11	-1
COc1ccc(NC(=O)CN(c2ccc(C)cc2)S(=O)(=O)c2c(C)nn(C)c2C)cc1	-2%	nt	nt	?	-9	-5
COc1ccc(Cl)cc1NC(=O)CCn1nc(C)cc1C	nt	15%[46.1 µM]	nt	nt	nt	nt
COc1ccc(N/C=C/C(=O)c2ccc(Cl)cc2)cc1	4%	-19%	?	266%	69*	63*
C/C(=N\NC(=O)c1ccc(N(C)C)cc1)c1ccc(C)c(C)c1	?	15%	17%	15%	13	17
CC(=O)C(Sc1nc(-c2ccc(F)cc2)nc2c1c(=O)n(C)c(=O)n2C)C(C)=O	27%	nt	nt	19%	-6	-3
COC(=O)C1=C(c2ccc(Cl)c(C(F)(F)F)c2)C[C@@H]2CC[C@H]1N2C(=O)NCCOc1ccccc1	4.7µM*	nt	nt	12µM*	nt	nt
Cc1ccc(-c2nc(NCCCO)c3ccccc3n2)cc1	33%	?	-42%[46.1 µM]	-3%	21	10
O=C(Nn1c(SCc2ccc(F)cc2)nc2ccsc2c1=O)c1ccccc1	13µM*	1%	21%	39%	19	28*
Cc1onc(-c2c(Cl)cccc2Cl)c1C(=O)Nc1ccc2c(C(F)(F)F)cc(=O)oc2c1	2.3µM*	nt	nt	?	52	-3
Cc1cccc(C)c1NC(=O)CN(C)C(=O)C1CCN(c2ncnc3sc(C)c(C)c23)CC1	7.4µM*	-12%	?	?	nt	nt
O=C(OCC(=O)N1CCCC1)c1ccc(OC(F)(F)F)cc1	56%	12%[46.1 µM]	-8%[46.1 µM]	41%	70	22*
O=S(=O)(c1ccc(F)cc1)N1CC2CCCN2c2ccc(C(F)(F)F)cc21 (stereo unspecified)	?	12%	-27%	?	12	2
CC(C)C[C@H]1C(=O)N2CCC[C@H]2[C@]2(O)O[C@](NC(=O)[C@@H]3C=C4c5cccc6[nH]cc(c56)C[C@H]4N(C)C3)(C(C)C)C(=O)N12	3.7µM*	nt	nt	2.9µM*	nt	nt
CC1CCCN(c2nc3nonc3nc2N2CCCC(C)C2)C1 (stereo unspecified)	-8%	-4%	-17%	10µM*	-3	-2
Cc1ccc(NS(=O)(=O)c2ccc3c(c2)NC(=O)CO3)cc1C	9.3µM*	nt	nt	18%	-3	-14
